# For some assays here: Measured potencies and affinities stand elsewhere.
# Tests used:
# Set-up in all cases: scale not given: direction of the effect not stated beside the values
# [1] = biological target: Protein translocase subunit SecA (Escherichia coli (strain K12)) (UniProt P10408); experiment: Assay to Identify E. coli SecA ATPase Inhibitors; type: functional; settings: 30 µM
# [2] = biological target: T1, Ubiquitin-activating enzyme e1, putative (Leishmania donovani (strain BPK282A1)) (UniProt E9BSI1); experiment: Leishmania donovani Ubiquitin Activating Enzyme (LdE1); type: functional; settings: 30 µM
# T1 sequence (whole entry): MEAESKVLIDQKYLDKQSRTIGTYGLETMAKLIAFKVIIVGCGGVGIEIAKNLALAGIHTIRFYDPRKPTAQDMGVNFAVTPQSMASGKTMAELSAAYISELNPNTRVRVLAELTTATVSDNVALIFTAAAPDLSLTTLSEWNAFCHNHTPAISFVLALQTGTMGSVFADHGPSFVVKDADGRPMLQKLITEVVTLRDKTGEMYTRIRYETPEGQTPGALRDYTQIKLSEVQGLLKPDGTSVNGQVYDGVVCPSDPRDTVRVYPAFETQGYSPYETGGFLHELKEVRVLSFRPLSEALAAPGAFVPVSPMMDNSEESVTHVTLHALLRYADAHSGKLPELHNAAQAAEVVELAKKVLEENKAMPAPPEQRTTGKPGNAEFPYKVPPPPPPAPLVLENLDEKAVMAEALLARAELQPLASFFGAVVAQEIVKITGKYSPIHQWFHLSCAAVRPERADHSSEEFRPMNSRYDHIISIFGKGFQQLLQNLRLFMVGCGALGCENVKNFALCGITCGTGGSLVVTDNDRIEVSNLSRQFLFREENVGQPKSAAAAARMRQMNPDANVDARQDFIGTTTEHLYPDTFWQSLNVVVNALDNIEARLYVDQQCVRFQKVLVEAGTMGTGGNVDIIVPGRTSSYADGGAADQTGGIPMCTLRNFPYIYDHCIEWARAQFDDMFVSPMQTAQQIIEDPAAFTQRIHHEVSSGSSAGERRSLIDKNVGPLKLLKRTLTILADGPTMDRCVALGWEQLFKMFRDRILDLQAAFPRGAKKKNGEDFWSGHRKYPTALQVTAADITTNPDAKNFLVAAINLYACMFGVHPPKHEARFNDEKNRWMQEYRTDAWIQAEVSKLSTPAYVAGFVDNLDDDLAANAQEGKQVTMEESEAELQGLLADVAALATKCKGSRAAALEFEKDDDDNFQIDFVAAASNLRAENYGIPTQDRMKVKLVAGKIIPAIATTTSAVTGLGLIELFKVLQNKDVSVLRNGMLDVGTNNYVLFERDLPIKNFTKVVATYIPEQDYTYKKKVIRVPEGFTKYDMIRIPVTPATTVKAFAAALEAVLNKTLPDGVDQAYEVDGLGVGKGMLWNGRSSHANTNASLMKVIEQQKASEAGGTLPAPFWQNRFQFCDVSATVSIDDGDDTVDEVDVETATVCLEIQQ
# [3] = biological target: Sialic acid-binding Ig-like lectin 9 (Homo sapiens) (UniProt Q9Y336); experiment: Hs-Siglec9 ALPHAscreen SOP 20170721; settings: 10 µM
# Sialic acid-binding Ig-like lectin 9 (Homo sapiens), sequence (Q9Y336 whole entry): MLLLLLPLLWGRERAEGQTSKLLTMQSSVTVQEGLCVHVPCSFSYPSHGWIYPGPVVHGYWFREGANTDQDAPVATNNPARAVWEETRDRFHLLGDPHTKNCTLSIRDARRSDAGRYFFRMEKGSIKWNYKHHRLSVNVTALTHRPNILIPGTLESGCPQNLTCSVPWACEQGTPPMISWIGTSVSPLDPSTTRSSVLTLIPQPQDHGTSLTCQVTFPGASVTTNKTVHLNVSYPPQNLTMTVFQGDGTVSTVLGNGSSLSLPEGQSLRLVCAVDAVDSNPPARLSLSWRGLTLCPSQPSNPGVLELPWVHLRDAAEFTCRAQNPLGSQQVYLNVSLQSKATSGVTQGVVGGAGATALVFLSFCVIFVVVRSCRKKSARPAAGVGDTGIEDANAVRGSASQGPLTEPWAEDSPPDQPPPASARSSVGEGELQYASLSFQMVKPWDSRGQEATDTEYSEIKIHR
# Trypanosoma cruzi = experiment: Trypanosoma cruzi phosphomannomutase and mannose-1-phosphate guanylyltransferase assay; type: functional; settings: 10 µM
# [4] = biological target: T2, Arginase-2, mitochondrial (Homo sapiens) (UniProt P78540); experiment: in vitro enzyme assay to detect the production of urea directly proportional to the activity of Arginase II; type: functional; settings: 33.3 µM; also: in the data most compounds retested in dose-response had high values
# T2 sequence (whole entry): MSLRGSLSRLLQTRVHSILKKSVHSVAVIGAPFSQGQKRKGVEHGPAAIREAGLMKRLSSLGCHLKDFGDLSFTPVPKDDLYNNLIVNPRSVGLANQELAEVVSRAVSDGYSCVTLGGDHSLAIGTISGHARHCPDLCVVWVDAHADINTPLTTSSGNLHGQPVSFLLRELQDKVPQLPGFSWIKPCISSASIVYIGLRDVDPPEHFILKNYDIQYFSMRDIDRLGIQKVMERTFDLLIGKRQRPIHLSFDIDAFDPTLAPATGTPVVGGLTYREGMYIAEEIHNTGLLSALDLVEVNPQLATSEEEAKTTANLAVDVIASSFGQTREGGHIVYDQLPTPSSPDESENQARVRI
# [5] = biological target: T3, Proteasome subunit beta (Trypanosoma cruzi) (UniProt O96673); experiment: Trypanosoma cruzi proteasome chymotrypsin-like activity (TcProtChymo) assay.; also: in the data most compounds retested in dose-response had high values; type: functional; settings: 9.37 µM
# T3 sequence (whole entry): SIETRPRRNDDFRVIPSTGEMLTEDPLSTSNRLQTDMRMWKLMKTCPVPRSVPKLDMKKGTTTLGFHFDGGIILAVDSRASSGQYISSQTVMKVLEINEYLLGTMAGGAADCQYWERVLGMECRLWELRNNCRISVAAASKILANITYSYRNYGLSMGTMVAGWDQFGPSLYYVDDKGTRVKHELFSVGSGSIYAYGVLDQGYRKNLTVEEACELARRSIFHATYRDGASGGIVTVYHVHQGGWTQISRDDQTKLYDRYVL
# Homo sapiens = species: Homo sapiens; experiment: To identify inhibition of the IFN signalling (Jak-Stat) pathway via expression of an eGFP reporter gene under the control of an IFN-stimulated response element (ISRE) containing MxA promoter.; type: functional; settings: 30 µM
# [6] = biological target: T4, Tyrosyl-tRNA synthetase, putative (Trypanosoma cruzi (strain CL Brener)) (UniProt Q4DSP6); experiment: Trypanosoma cruzi tyrosyl tRNA synthetase (TcYRS) _High Tyrosine SOP; type: functional; settings: 30 µM; also: in the data most compounds retested in dose-response had high values
# T4 sequence (whole entry): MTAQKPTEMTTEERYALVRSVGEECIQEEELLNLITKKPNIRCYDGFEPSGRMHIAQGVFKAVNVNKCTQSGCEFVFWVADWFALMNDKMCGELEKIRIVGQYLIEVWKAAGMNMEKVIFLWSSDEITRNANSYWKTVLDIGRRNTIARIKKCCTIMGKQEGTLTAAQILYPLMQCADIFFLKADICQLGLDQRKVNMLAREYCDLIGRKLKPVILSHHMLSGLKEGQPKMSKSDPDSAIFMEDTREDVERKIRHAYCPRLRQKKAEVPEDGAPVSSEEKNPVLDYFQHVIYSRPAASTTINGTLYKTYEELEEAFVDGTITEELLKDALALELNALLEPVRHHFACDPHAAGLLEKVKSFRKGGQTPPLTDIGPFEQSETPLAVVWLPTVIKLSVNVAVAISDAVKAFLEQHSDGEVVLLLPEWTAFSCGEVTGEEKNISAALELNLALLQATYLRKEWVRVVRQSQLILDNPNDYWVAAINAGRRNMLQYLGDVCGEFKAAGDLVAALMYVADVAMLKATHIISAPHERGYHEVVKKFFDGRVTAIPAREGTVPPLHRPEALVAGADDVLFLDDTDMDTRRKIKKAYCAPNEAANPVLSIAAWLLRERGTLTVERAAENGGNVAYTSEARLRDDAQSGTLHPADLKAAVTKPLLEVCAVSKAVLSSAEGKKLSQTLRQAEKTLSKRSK
# [7] = biological target: T4, Tyrosyl-tRNA synthetase, putative (Trypanosoma cruzi (strain CL Brener)); experiment: Trypanosoma cruzi tyrosyl tRNA synthetase (TcYRS) SOP; type: functional; settings: 30 µM
# [8] = biological target: Chromo domain-containing protein 1 (Saccharomyces cerevisiae (strain ATCC 204508 / S288c) (Baker's yeast)) (UniProt P32657); experiment: ScCHD-1 Enzyme Inhibition Assay; type: functional; settings: 30 µM; also: in the data most compounds retested in dose-response had high values
# Chromo domain-containing protein 1 (Saccharomyces cerevisiae (strain ATCC 204508 / S288c) (Baker's yeast)), sequence (P32657 whole entry, the tested form may be a part): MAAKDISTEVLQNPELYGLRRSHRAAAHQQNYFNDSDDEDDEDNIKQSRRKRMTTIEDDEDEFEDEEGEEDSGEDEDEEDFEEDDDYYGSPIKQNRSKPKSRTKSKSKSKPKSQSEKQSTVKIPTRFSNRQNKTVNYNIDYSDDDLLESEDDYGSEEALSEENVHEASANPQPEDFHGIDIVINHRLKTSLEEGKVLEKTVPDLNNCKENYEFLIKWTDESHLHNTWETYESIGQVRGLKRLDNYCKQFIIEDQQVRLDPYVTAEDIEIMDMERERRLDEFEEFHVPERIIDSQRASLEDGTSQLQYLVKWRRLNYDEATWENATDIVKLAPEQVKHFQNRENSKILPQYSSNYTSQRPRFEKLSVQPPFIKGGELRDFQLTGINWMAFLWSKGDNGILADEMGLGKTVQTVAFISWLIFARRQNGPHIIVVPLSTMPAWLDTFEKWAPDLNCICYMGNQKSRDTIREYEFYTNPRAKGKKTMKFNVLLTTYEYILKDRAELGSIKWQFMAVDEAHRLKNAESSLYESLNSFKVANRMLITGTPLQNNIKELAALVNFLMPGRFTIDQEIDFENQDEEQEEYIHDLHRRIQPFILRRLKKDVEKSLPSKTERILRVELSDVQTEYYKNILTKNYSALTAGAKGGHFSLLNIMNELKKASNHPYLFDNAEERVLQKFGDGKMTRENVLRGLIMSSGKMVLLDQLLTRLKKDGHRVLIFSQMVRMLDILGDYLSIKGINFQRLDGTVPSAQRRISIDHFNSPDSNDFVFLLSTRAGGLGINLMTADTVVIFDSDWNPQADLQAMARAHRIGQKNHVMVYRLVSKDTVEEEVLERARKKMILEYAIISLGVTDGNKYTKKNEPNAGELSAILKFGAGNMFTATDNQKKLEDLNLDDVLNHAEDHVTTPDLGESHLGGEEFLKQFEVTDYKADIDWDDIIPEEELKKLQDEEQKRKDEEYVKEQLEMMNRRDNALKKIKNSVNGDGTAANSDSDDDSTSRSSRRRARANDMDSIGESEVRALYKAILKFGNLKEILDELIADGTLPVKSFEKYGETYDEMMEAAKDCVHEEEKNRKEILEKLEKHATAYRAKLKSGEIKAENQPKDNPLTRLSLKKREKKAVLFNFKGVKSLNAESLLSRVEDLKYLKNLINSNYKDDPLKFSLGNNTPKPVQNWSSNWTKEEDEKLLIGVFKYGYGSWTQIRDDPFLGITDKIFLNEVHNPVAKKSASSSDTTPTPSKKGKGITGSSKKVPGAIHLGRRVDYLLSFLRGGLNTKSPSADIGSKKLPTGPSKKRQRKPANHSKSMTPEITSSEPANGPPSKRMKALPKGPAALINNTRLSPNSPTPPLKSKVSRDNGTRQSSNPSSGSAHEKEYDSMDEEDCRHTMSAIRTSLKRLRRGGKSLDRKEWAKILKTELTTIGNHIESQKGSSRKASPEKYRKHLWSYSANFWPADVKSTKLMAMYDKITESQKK
# Protein translocase subunit SecA (Escherichia coli (strain K12)), sequence (P10408 whole entry): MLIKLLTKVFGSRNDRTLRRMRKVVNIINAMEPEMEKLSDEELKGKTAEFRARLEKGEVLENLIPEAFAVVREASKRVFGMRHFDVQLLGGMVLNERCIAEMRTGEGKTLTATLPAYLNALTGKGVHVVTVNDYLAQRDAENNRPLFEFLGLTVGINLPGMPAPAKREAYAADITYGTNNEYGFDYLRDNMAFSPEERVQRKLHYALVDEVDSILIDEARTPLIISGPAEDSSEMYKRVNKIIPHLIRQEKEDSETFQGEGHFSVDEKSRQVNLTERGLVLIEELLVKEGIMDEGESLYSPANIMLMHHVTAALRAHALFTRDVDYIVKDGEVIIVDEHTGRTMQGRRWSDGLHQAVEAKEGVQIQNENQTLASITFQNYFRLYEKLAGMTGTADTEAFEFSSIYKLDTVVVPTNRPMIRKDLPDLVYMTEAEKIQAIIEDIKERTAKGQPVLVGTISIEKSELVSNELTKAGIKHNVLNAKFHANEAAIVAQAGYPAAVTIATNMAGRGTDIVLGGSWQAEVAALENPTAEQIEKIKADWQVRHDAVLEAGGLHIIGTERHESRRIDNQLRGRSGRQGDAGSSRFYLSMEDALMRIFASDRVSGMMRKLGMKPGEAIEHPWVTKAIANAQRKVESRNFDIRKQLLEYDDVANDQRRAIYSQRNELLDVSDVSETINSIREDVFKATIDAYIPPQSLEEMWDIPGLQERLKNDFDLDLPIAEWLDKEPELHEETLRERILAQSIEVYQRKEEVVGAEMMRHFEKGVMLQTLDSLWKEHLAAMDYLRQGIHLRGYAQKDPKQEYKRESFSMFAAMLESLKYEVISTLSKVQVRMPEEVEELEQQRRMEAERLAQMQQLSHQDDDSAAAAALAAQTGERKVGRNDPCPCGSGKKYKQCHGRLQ
SMILES,Percent Effect [1] [%],Percent Effect [2] [%],Percent Effect [3] [%],Percent Effect (Trypanosoma cruzi) [%],Percent Effect [4] [%],Percent Effect [5] [%],Percent Effect (Homo sapiens) [%],Percent Effect [6] [%],Percent Effect [7] [%],Percent Effect [8] [%]
Fc1ccccc1Cc1noc(CN2CCCC(CN3CCCC3)C2)n1 (stereo not given),-7.22,-2.7,4.23,7.86,-2.45,3.08,-6.53,6.92,12.2,-3.21
Cc1csc2ncc(-c3ccnc(N4CCN(C)CC4)n3)c(=O)n12,-1.31,0,-2.78,-3.21,-0.444,-0.933,0.181,-3.68,-10.3,-10.1
CC(C)n1ccnc1C1CCN(C(=O)c2ccccc2)CC1,-5.35,16.2,13.1,9.8,11.5,14,14.4,10.1,19.5,-5
COCCN1C(=O)CCC12CCN(C(=O)CC1CC1)CC2,-0.652,-1.3,0.0799,-0.938,2.28,5.75,11.8,-0.966,-15,0.945
CN1CCN(CC2CC2)C(=O)c2cnc(N3CC[C@@H](O)C3)nc21,-3.96,0,-4.48,-3.21,-4.43,3.99,-1.63,-2.63,-7.69,-9.27
Cc1noc(C)c1CN(C)CCC(=O)N1CCc2sccc2C1,-4.9,0,7.48,-1,0.444,8.74,17.8,4.74,5.13,-7.86
Cc1cc(CN2CCCC2c2noc(C)n2)no1 (stereo not given),3.19,2.67,5.36,-2.41,3.99,6.7,2.71,0.526,-2.56,-6.2
Cc1cnc(C(=O)N2C[C@@H]3CN(CC4CCCC4)CCO[C@@H]3C2)cn1,-3.12,11.7,4.74,0.682,-3.24,9.97,11,5.79,10.3,-2.15
CC(Nc1cccc(CN2CCOC2=O)c1)C(=O)NC(N)=O (stereo not given),-7.02,15.4,-17.4,13.1,-4.1,7.76,15.9,8.13,18.1,17.9
CC(C)n1ccnc1C1CCN(C(=O)C2COc3ccccc3O2)CC1 (stereo not given),-9.12,5.41,10.4,7.08,12.9,13.2,-5.55,7.98,14.6,-3.02
CCc1ccc(O)c(C(=O)NC2CCN(Cc3ccncc3)CC2)c1,-1.01,12.8,-9.09,-4.98,1.64,5.55,44.9,1.44,8.43,-6.65
CN(c1ccncn1)C1CC2(CCN(C(=O)c3ccsc3)C2)C1 (stereo not given),-2.12,22.7,0.226,3.55,-4.42,17.2,11.8,0,17.5,-21.9
O=C(NCCCn1ccnc1)N1CCCC1c1cccs1 (stereo not given),-1.21,12.8,-12.2,6.67,8.2,11,-4.65,7.18,18.1,-5.02
Cc1ccc(N2CCC3(CCCN(C(=O)c4cccnc4)C3)C2)nn1 (stereo not given),-10.1,1.3,11,-3.41,0.405,16.1,2.17,0.526,-10.3,0.442
Cn1cc(NC(=O)N2CCC(NS(C)(=O)=O)CC2)ccc1=O,1.1,48.7,0.0157,-2.54,13.9,1.11,18.1,-9.09,-13.2,-0.842
c1nc2n(n1)CC(NCc1csc(-c3ccsc3)n1)CC2 (stereo not given),-1.39,7.69,-4.25,1.97,9.43,2.3,6.22,9.09,20.5,-0.275
CN(Cc1ccc2c(c1)OCCO2)C(=O)Cn1ccccc1=O,-0.175,13.3,1.7,-5.02,5.76,19.8,3.52,2.63,7.69,-7.25
CN(C)c1cc(C(=O)N2CCN(c3cnccn3)CC2)ccn1,-1.53,10.3,0.94,3.1,2.46,3.16,3.38,5.26,10.8,-7.53
Cc1ccc(C(=O)N2C[C@@H](OCC3CCOCC3)[C@H]3OCCC[C@H]32)o1,-3.48,14.3,0.662,4.58,10.9,9.44,6.42,4.74,15.4,18.8
CCCc1noc(CN2CCCC2c2c(C)nn(C)c2OC)n1 (stereo not given),-8.89,-2.67,-1.2,-1.61,3.1,2.29,9.23,-2.63,-2.56,-6.05
COc1ccc(C(=O)N2C[C@@H](CN3CCOCC3)[C@@H](CO)C2)c(C)c1,-3.12,0,14.3,7.47,6.64,1.71,-27.6,1.6,9.76,-1.95
CCc1nccn1C1CCCN(C(=O)c2csc(COC)n2)C1 (stereo not given),-5.68,10.4,12.8,-5.78,-1.43,7.89,13.9,4.9,9.41,-5.76
CCc1ccc(S(=O)(=O)N2CCC3(CC(C(=O)NC)=NO3)C2)cc1 (stereo not given),-3.25,1.3,3.29,5.36,-4.05,4.68,-7.8,1.58,5.13,0.139

# — ChEMBL document CHEMBL3988442, “University of Dundee, Small-Polar-MMV Screening Library” (2021)
